± gives the standard deviation of the averaged measurements.
Compound: CC(C)c1cccc(C(C)C)c1N1C(=O)c2ccc(O)cc2C1=O
Assay: reporter fold induction vs vehicle; higher = higher reporter activity
Method in brief: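 Multiplexed cellular biosensor reporter system with cis response-element and trans nuclear-receptor transcription factor reporter constructs (48 cis, 25 trans) and homogeneous detection, tested in ToxCast Phase II at 8 concentrations (0.091–200 µM). Reporter activity is given as fold induction relative to vehicle control. Replicates were averaged where present.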

Row | Target | reporter fold induction (0.091 µM) | reporter fold induction (0.274 µM) | reporter fold induction (0.823 µM) | reporter fold induction (2.469 µM) | reporter fold induction (7.407 µM) | reporter fold induction (22.22 µM) | reporter fold induction (66.67 µM) | reporter fold induction (200 µM)
1 | FoxA2_CIS | 1.02 | 0.959 | 1.04 | 0.939 | 1.05 | 0.978 | 1.28 | 1.32
2 | THRa1_TRANS | 1.06 | 1.01 | 1.07 | 1.3 | 0.83 | 0.993 | 1.35 | 0.658
3 | PBREM_CIS | 1.05 | 1.04 | 0.916 | 0.965 | 1.24 | 1.15 | 1.19 | 1.16
4 | M_61_TRANS | 0.964 | 1.01 | 0.995 | 1.01 | 1.01 | 1 | 0.996 | 0.992
5 | TAL_CIS | 1.06 | 0.981 | 1.01 | 0.98 | 1.11 | 1.09 | 1 | 1.28
6 | IR1_CIS | 1.07 | 0.953 | 1.02 | 1.01 | 1.08 | 0.864 | 0.788 | 0.644
7 | ERRg_TRANS | 1.02 | 1.11 | 1.14 | 1.02 | 0.941 | 1.07 | 0.845 | 0.391
8 | VDRE_CIS | 1.07 | 1.09 | 0.969 | 0.979 | 1.62 | 1.76 | 2.18 | 3.25
9 | MRE_CIS | 1.05 | 0.983 | 1 | 0.924 | 1.22 | 1.2 | 1.8 | 3.72
10 | M_61_CIS | 0.997 | 0.997 | 1.01 | 0.995 | 1.02 | 1.02 | 0.98 | 1.09
11 | M_06_CIS | 0.997 | 0.997 | 1.01 | 0.995 | 1.02 | 1.02 | 0.98 | 1.09
12 | TA_CIS | 1.06 | 1 | 1.04 | 0.923 | 0.983 | 1.08 | 1.39 | 1.22
13 | Oct_MLP_CIS | 1.09 | 1.03 | 1.03 | 1.01 | 1.08 | 1.1 | 1.77 | 3.68
14 | AP_1_CIS | 1.01 | 0.867 | 0.986 | 0.984 | 1.2 | 1.44 | 1.7 | 0.71
15 | BRE_CIS | 0.993 | 0.878 | 1.14 | 0.967 | 0.938 | 0.934 | 3.36 | 1.05
16 | RORg_TRANS | 1.15 | 1.17 | 1.17 | 1.35 | 1.43 | 0.891 | 0.575 | 0.332
17 | RARb_TRANS | 0.778 | 0.835 | 0.897 | 0.861 | 1.51 | 1.95 | 1.29 | 0.429
18 | M_19_TRANS | 1.08 | 0.97 | 1.01 | 0.967 | 0.981 | 0.997 | 1.01 | 1.02
19 | HNF4a_TRANS | 1.1 | 1.42 | 0.883 | 1.11 | 1.1 | 1.07 | 0.715 | 0.473
20 | PPRE_CIS | 1.02 | 0.905 | 1.09 | 0.944 | 1.08 | 1.21 | 2.59 | 1.68
21 | E2F_CIS | 1.02 | 0.922 | 0.954 | 1.04 | 0.971 | 0.968 | 0.945 | 1.23
22 | Sox_CIS | 0.965 | 1.03 | 1.03 | 1.04 | 0.984 | 1.19 | 1.19 | 2.17
23 | PPARa_TRANS | 1.19 | 1.13 | 0.988 | 0.988 | 0.912 | 0.775 | 0.936 | 0.812
24 | RORb_TRANS | 0.758 | 0.955 | 0.81 | 1.32 | 0.966 | 0.625 | 0.434 | 0.342

Row | Target | reporter fold induction (0.091 µM) | reporter fold induction (0.274 µM) | reporter fold induction (0.823 µM) | reporter fold induction (2.469 µM) | reporter fold induction (7.407 µM) | reporter fold induction (22.22 µM) | reporter fold induction (66.67 µM) | reporter fold induction (200 µM)
25 | GAL4_TRANS | 1.03 | 0.907 | 0.951 | 0.908 | 0.842 | 0.905 | 0.61 | 0.53
26 | M_32_TRANS | 1.03 | 0.997 | 1.07 | 1.09 | 1.08 | 1.08 | 0.964 | 1
27 | Sp1_CIS | 1.04 | 1.04 | 1.02 | 0.989 | 1.11 | 1.08 | 1.39 | 2.02
28 | RARg_TRANS | 1.16 | 0.981 | 1.09 | 1.21 | 1.54 | 1.83 | 1.82 | 0.812
29 | HNF6_CIS | 0.992 | 0.941 | 0.978 | 0.981 | 0.982 | 0.952 | 0.932 | 0.692
30 | Xbp1_CIS | 1.06 | 0.98 | 0.93 | 0.937 | 1.21 | 1.13 | 1.74 | 4.47
31 | DR4_LXR_CIS | 1.02 | 0.906 | 1 | 1.02 | 0.88 | 0.462 | 0.424 | 0.478
32 | PXRE_CIS | 1.22 | 1.56 | 0.755 | 0.738 | 6.98 | 6.26 | 2.42 | 0.398
33 | Pax6_CIS | 1 | 1.01 | 1.02 | 1.1 | 0.964 | 1.1 | 1.49 | 2.44
34 | NRF1_CIS | 1.01 | 0.997 | 1.04 | 1.01 | 0.978 | 0.868 | 1.02 | 1.44
35 | AR_TRANS | 1.06 | 0.894 | 1.13 | 1.02 | 1.02 | 1.29 | 1.01 | 1.14
36 | CRE_CIS | 1.08 | 1.03 | 1.01 | 0.951 | 1.11 | 1.17 | 2.03 | 3.21
37 | XTT_Cytotoxicity | 97.6 ± 5.6 | 107 ± 18 | 111 ± 0.85 | 108 ± 3.1 | 123 ± 3.8 | 111.2 ± 0.75 | 113.8 ± 0.46 | 106.5 ± 0.33
38 | LXRa_TRANS | 0.858 | 0.611 | 1 | 0.742 | 0.814 | 0.638 | 0.979 | 0.718
39 | DR5_CIS | 0.96 | 1.09 | 1.11 | 0.929 | 1.98 | 2.11 | 1.71 | 2.04
40 | PPARg_TRANS | 1.01 | 1.06 | 0.946 | 0.881 | 1.19 | 1.53 | 1.62 | 1.47
41 | VDR_TRANS | 1.07 | 1.13 | 1.1 | 1.39 | 1.07 | 1.41 | 1.2 | 1.54
42 | TGFb_CIS | 1.08 | 0.916 | 0.91 | 0.906 | 0.939 | 1.03 | 1.23 | 0.915
43 | EGR_CIS | 1.05 | 0.979 | 0.95 | 0.927 | 1.1 | 1.2 | 1.64 | 2.7
44 | M_19_CIS | 1.01 | 1.01 | 0.978 | 1.01 | 0.961 | 0.953 | 1.05 | 0.776
45 | CMV_CIS | 0.996 | 0.94 | 1 | 0.92 | 1.02 | 1.41 | 1.73 | 1.11
46 | GRE_CIS | 0.966 | 0.951 | 1.06 | 1.05 | 0.999 | 0.996 | 1.01 | 0.888
47 | RXRa_TRANS | 0.986 | 0.983 | 1.1 | 0.957 | 1.09 | 1.31 | 1.31 | 1.84
